Data published in PubChem BioAssay (EPA / NIEHS).
Results filed as inconclusive are left out. Active and inactive are the calls of the source. The calls were made as follows: active = hit-call score of the fitted dose curve at least 0.9, where 1 is the maximum; inconclusive = response in the unintended direction; inactive = score below 0.9.

Experiments:
[1] = TOX21_p53_BLA_p2_viability: Viability Assessment in the Tox21 HCT-116 p53 Agonism Beta-lactamase Assay, Phase 2 (AID 2283591);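 also: compound exposure lasted 16 h at 37 °C; actives lower the ATP signal meaning cytotoxicity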
Procedure, shortened: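 Cytotoxicity readout: CellTiter-Glo ATP luminescence, 30 min at room temperature, after the beta-lactamase read. Cells were HCT116 exposed 16 h at 37C to compounds pin-transferred at 217-fold dilution from DMSO stocks.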

[2] = TOX21_p53_BLA_p3_viability: Viability Assessment in the Tox21 HCT-116 p53 Agonism Beta-lactamase Assay, Phase 3 (AID 2283593);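 also: cells exposed to compound for 16 h before reading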
Procedure, shortened: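 Cellular ATP was quantified by CellTiter-Glo luminescence, read after 30 min at room temperature. Beforehand, HCT116 cells (4000/well) received compound 5 h post-seeding, 217-fold diluted from DMSO, then incubated 16 h at 37C.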

[3] = molecular target: Cellular tumor antigen p53 (Homo sapiens) (UniProt P04637); assay: TOX21_p53_BLA_p3_ratio: Tox21 HCT-116 p53 Agonism Beta-lactamase Assay, Ratio, Phase 3 (AID 2283596)
Procedure, shortened: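 Cells were seeded at 4000/well, rested 5 h at 37C, then dosed with DMSO compound solutions (217-fold dilution) for 16 h. CCF4-AM substrate was loaded for 2 h at room temperature, and the 460/530 nm emission ratio was fitted for gain of signal versus DMSO.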

[4] = molecular target: Cellular tumor antigen p53 (Homo sapiens) (UniProt P04637); assay: TOX21_p53_BLA_p4_ratio: Tox21 HCT-116 p53 Agonism Beta-lactamase Assay, Ratio, Phase 4 (AID 2283601)
Procedure, shortened: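 Signal is the blue/green (460nm/530nm) ratio of cleaved versus uncleaved CCF4-AM substrate, read after 2 h substrate loading. Cells were HCT116 carrying the p53-responsive beta-lactamase reporter, dosed 16 h at 37C, 5% CO2; CellTiter-Glo measured in parallel.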

[5] = TOX21_p53_BLA_p4_viability: Viability Assessment in the Tox21 HCT-116 p53 Agonism Beta-lactamase Assay, Phase 4 (AID 2283597);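 also: hits lower the luminescence signal meaning cytotoxicity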
Procedure, shortened: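 Viability is taken as cellular ATP: after 16 h compound exposure of HCT116 cells and a 2 h room-temperature CCF4-AM substrate step, CellTiter-Glo reagent is added and luminescence is measured 30 min later.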

[6] = molecular target: Cellular tumor antigen p53 (Homo sapiens) (UniProt P04637); assay: TOX21_p53_BLA_p5_ratio: Tox21 HCT-116 p53 Agonism Beta-lactamase Assay, Ratio, Phase 5 (AID 2283599)
Procedure, shortened: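 Beta-lactamase reporter ratio (blue 460 nm over green 530 nm, 405 nm excitation) after 2 h CCF4-AM loading, in HCT-116 cells exposed 16 h at 37 C to compounds pinned at 217-fold dilution. Increases relative to DMSO baseline scored.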

[7] = TOX21_p53_BLA_p5_viability: Viability Assessment in the Tox21 HCT-116 p53 Agonism Beta-lactamase Assay, Phase 5 (AID 2283600)
Procedure, shortened: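 Viability is taken from cellular ATP content, measured by luciferase luminescence in the same wells after the beta-lactamase ratio read. Cells are seeded at 4000 per well and exposed to DMSO-dissolved compounds, diluted 217-fold, for 16 h.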

Measured: outcome

Chain of Cellular tumor antigen p53 (Homo sapiens) (P04637 whole entry, looked up): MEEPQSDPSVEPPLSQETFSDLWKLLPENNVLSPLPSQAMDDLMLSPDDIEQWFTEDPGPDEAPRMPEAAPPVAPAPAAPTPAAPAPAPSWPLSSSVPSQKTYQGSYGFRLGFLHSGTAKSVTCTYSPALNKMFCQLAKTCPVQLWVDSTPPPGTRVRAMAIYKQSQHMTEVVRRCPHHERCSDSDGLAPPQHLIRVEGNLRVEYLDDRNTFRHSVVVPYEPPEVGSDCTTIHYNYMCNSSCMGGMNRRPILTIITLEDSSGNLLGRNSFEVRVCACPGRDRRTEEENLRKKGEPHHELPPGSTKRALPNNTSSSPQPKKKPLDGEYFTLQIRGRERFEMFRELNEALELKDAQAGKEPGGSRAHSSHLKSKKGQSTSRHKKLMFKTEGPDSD

O=[N+]([O-])O[C@H]1CO[C@H]2[C@@H]1OC[C@H]2O[N+](=O)[O-]
inactive: [1] | [2] | [3] | [4]

CC(C)C[C@H]1C(=O)N2CCC[C@H]2[C@]2(O)O[C@](NC(=O)[C@@H]3C[C@@H]4c5cccc6[nH]cc(c56)C[C@H]4N(C)C3)(C(C)C)C(=O)N12
inactive: all assays above
